Bioassay records: PubChem BioAssay, National Center for Advancing Translational Sciences (NCATS)
RE007 growth inh: qHTS Assay for Inhibitors of the HIV-1 protein Vpr; hit rate 0.21% among 360,000; S. pombe RE007 Vpr strain, BacTiter-Glo ATP luminescence, 24 h; Potency, µM (highest dose often 92.2 µM), without a hit: at the top dose activity change, negative = less growth, actives largely listed as inhibitors; AID 651644, 2012; active = well fitted falling curve with a large enough effect; inconclusive = small, poorly fitted or top-dose-only effect; inactive = no such curve, though single readings can be large or run the other way; also: potency is read from the fitted curve at half-maximal effect; % is scaled to controls: 0 for no effect and ±100 for the full control effect; nearly all actives have a fitted effect of over 50% in size
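Fission yeast RE007 carrying one integrated HIV-1 vpr copy, seeded at OD 0.01 in PMG+AL medium with 23 nL pinned compound. Grown 24 h at 30 degrees; viability read by BacTiter-Glo luminescence after 5 min.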
LmPK inhibitor: qHTS Assay for Inhibitors of Leishmania Mexicana Pyruvate Kinase (LmPK). Q27686. purified LmPK, Kinase-Glo ATP luminescence, 1 h. Potency, µM (series often up to 57.5 µM), inactives show at the highest dose activity change, negative = inhibition, usual class: inhibitors. hit rate 0.37% among 290,000; also: potency is read from the fitted curve at half-maximal effect; % is scaled to controls: 0 for no effect and ±100 for the full control effect
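Purified LmPK (0.1 nM) converted ADP (0.1 mM) to ATP with PEP (0.5 mM) in imidazole buffer pH 7.2 with KCl and MgCl2, 1 h at room temperature. ATP was read by Kinase-Glo luminescence; data normalized to uninhibited and no-enzyme controls.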
TbPYK inhibitor: qHTS of Trypanosoma Brucei Inhibitors | pyruvate kinase (Trypanosoma brucei), Q57TT1 | TbPYK enzyme, Kinase-Glo Plus ATP luminescence, 45 min | Potency, µM (top dose mostly 76.8 µM), inactives show at the top dose activity, negative = inhibition, actives largely listed as inhibitors | hit rate 0.12% among 410,000 | AID 624173, 2012; also: potency is read from the fitted curve at half-maximal effect; % is scaled to controls: 0 for no effect and ±100 for the full control effect; nearly all actives have a fitted effect of over 50% in size
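T. brucei PYK with substrate was exposed to pin-transferred compounds across a concentration series, then started with 130 uM ADP (final). After 45 min at room temperature, Kinase-Glo Plus luminescence was read, normalized and curve-fitted.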
Giardia FBPA inh: qHTS Assay for Inhibitors of Fructose-1,6-bisphosphate Aldolase from Giardia Lamblia; A8B2U2; purified Giardia FBPA; Potency, µM (titrated, usually from 59.6 µM), for inactives: at the top dose activity, negative = inhibition, actives largely listed as inhibitors; hit rate 0.71% among 290,000; AID 2451, 2010; also: potency is read from the fitted curve at half-maximal effect; % is scaled to controls: 0 for no effect and ±100 for the full control effect; nearly all actives have a fitted effect of over 55% in size
Target sequence (A8B2U2 whole entry, looked up): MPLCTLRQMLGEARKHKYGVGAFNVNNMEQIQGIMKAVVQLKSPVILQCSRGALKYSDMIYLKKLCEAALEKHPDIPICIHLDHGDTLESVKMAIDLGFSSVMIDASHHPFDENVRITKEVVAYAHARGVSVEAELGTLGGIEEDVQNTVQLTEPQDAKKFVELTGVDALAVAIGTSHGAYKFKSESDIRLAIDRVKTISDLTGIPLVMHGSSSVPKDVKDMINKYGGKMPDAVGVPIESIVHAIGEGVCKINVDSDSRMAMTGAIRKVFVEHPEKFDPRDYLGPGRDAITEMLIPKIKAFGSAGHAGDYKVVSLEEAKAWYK
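40 nM FBPA preincubated 10 min at RT with compound (up to 57.5 uM final), then substrate plus GAPDH/TPI/NAD/arsenate coupling and diaphorase/resazurin added. Fluorescence read after 20 min at RT, 525/598 nm.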
Shiga inhibitor: A qHTS for Small Molecule Inhibitors of Shiga Toxin | Vero cells, Shiga toxin protein synthesis inhibition reporter | inhibition, % at 38.7 µM | hit rate 9.2% among 290,000 | AID 2315, 2010; in the data active = inhibition mostly above about 28%, no sharp cut-off; inactive = mostly below about 43%; also: 0% is about no effect
CHX counter: Cycloheximide Counterscreen for Small Molecule Inhibitors of Shiga Toxin | max response, % | AID 2314, 2010 | cell reporter, cycloheximide protein synthesis inhibition counterscreen | hit rate 12% among 300,000; in the data active = max response mostly above about 13%, no sharp cut-off; inactive = mostly below about 14%; also: read at 38.3 µM for the half of the compounds with a filed dose; 0% is about no effect
Numbers without * were called inactive; ? = inconclusive; . = no result shown; + = active, no number; [ ] = remark or other dose. The entries come from a sample that favours hits as a whole. Unless noted, calls follow the shape of the dose curve; as a rule, active = well fitted curve in the direction sought with a large enough effect; inconclusive = small, poorly fitted or top-dose-only effect, or another doubt; inactive = no such curve, though single readings can be large; an effect the other way counts as inactive or inconclusive.

SMILES	RE007 growth inh	LmPK inhibitor	TbPYK inhibitor	Giardia FBPA inh	Shiga inhibitor	CHX counter
COc1nc(Nc2ccc3c(c2)OCO3)nc(OC)n1	17%	-1%	-1%	-4%	51*	17
O=C(NCCSc1ccc(Br)cc1)c1ccc2nc[nH]c2c1	-26%	-6%	3%	.	16	21*
Cc1ccc(Cl)cc1N1CCN(CCNC(=O)Nc2ccccc2Cl)CC1	.	.	5%	.	.	.
COc1ccccc1CNC(=O)Cc1ccc(Br)cc1	18%	5%	-6%	1%	+	35*
NC(=O)c1c(NC(=O)c2nc(SCc3ccccc3F)ncc2Cl)sc2c1CCCC2	.	.	4%	.	.	.
O=C(CC1CCCCC1)Nc1ccc(-c2ccc3nncn3n2)cc1	-27%	-3%	-8%	0%	-6	6
O=C(COc1cccc2cccnc12)Nc1nccs1	-2%	-6%	1%	12%	53*	33*
Cc1ccc(NC(=O)C(=O)Nc2ccccn2)cc1	-14%	?	-12%	2%	69*	38*
CC(=O)Nc1ccc(S(=O)(=O)Nc2cccc(-c3cn4c(n3)SCC4)c2)cc1	-8%	4%[11.5 µM]	-1%	-1%	-4	-3
CNc1ncnc2c1ncn2[C@H]1C[C@H](OP(=O)(O)O)[C@H](COP(=O)(O)O)O1	.	.	.	0%	.	.
O=C(NNC(=S)NC(=O)c1ccc(F)cc1)c1cccnc1	-2%	-9%	-8%	?	1	-4
O=C(Nc1c(C(=O)Nc2cccc(F)c2)oc2ccccc12)c1cc2ccccc2o1	.	.	8%	.	.	.
CC(C)N(C(=O)Nc1ccc2nccnc2c1)C(C)C	-11%	-1%	0%	3.5µM*	41	25
COc1ccc2nc(NC(=S)NC(=O)c3ccco3)sc2c1	6%	-3%	1%	?	127*	34*
CCOc1ccccc1C(C(=O)NC1CCCC1)N(Cc1ccco1)C(=O)CNC(=O)c1ccco1 (centres undefined)	10%	2%	6%	7%	13	12*
c1ccc(CCNc2nc3ccccc3s2)cc1	-26%	12%	-5%	-3%	85*	67*
O=C(c1cnn(-c2ccccc2)c1)c1cc(Br)ccc1O	25%	.	3%	.	.	.
CCCCCC(=O)Nc1ccc2oc(-c3cncc(Br)c3)nc2c1	3%	7%	0%	2%	31	26*
COc1cc2c(cc1NC(=O)COC(=O)C(CCSC)NC(=O)c1ccccc1Cl)oc1ccccc12 (centres undefined)	4%	-1%	-5%	5%	+	15
Cc1cn2c(=O)cc(COC(=O)c3cccc(NC(=O)COc4ccccc4)c3)nc2s1	.	.	5%	.	.	.
COc1cccc(CS(=O)(=O)c2nnnn2CC(C)C)c1	.	.	.	4%	.	.
Clc1ccc(Oc2nnnn2-c2ccccc2)cc1	?	0%	-17%	3%	27	15
O=[N+]([O-])c1ncccc1OCc1ccc(-c2ccccc2)cc1	-9%	0%	1%	2%	41	19*
CCN(CC)C(=O)C1CC(c2ccc(OC)cc2)=NO1 (centres undefined)	13%	-14%	-8%	3%	82*	40*
COc1ccc(Nc2nc(-c3ccc(OC)cc3)cs2)cc1	-12%	-4%	2%	1%	70*	63*
SMILES	RE007 growth inh	LmPK inhibitor	TbPYK inhibitor	Giardia FBPA inh	Shiga inhibitor	CHX counter
Nc1ccc2ncccc2c1N	-13%	-4%	-6%	?	42*	28*
O=C(Nc1ccc(CN2CCOCC2)cc1)c1ccc2ccccc2c1	21%	-4%	-2%	-4%	46*	59*
O=C(CNC(=O)c1ccccc1F)Nc1ccc2c(c1)CCC2	-3%	.	0%	.	.	.
CCn1nnc(NC(=O)c2cccc(-c3cc4ccccc4oc3=O)c2)n1	-2%	0%	-4%	6%	73*	40*
Nc1c2ccccc2nc2c(O)cccc12	.	.	.	0%[21.7 µM]	.	.
Cc1ccc(C(=O)NCC(=O)OCc2csc(-c3ccccc3)n2)cc1	0%	6%	-6%	-8%	70*	36*
Cc1cccc(N2C(=O)CS(=O)(=O)C23C(=O)N(Cc2c(F)cccc2Cl)c2ccccc23)c1 (centres undefined)	.	.	-7%	.	.	.
O=C(Nc1ccc(Cl)cc1)Nc1ccc(Cl)c(Cl)c1	-5%	.	6%	.	.	.
CN1CCN(C(=O)c2cc(-c3cccc(Cl)c3)on2)CC1	-18%	-5%	-3%	2%	41	34*
Cc1ccc2c(c1)-c1nc(-c3ccc4c(c3)NC(=O)CO4)cc(-c3ccc(Cl)cc3)c1CO2	.	.	1%	.	.	.
Nc1nnc(SCc2ccc(Cl)cc2)s1	9%	8%	2%	-3%	+	14
Cc1ccc(Sc2ncccc2C(=O)NCc2cc([N+](=O)[O-])ccc2O)c(C)c1	3%	-10%	-6%	.	104*	66*
O=C1c2ccccc2NC(c2ccccc2)N1c1ccc(O)cc1 (centres undefined)	3%	3%	1%	3%	36	-2
CCOCCn1c(N2CCN(c3ccccc3)CC2)nc2c1c(=O)[nH]c(=O)n2C	6%	-12%	-4%	-1%	57	21*
CCCCc1ccc(NC(=O)Cn2cnc3c(oc4ccccc43)c2=O)cc1	.	.	2%	.	.	.
CCC(C(=O)NCc1ccccc1Cl)n1nc(C)c2sc3ccccc3c2c1=O (centres undefined)	.	.	2%	.	.	.
CCCCC/C=C\C/C=C\CCCCCCCCCC(=O)NC(C)C(=O)O (centres undefined)	.	.	.	5%	.	.
C(=N\Nc1nc2ccccc2[nH]1)/c1ccccc1	-2%	-16%	-6%	1%	76*	49*
COc1ccc(OC)c(NC(=O)c2cnc(N3CCCCC3)c3ccccc23)c1	.	.	1%	.	.	.
Cc1occc1C(=O)N/N=C/C=C\c1ccccc1[N+](=O)[O-]	-9%	-4%	-7%	-12%	70*	30*
CCSc1nc2ccccc2n1C(=O)/C=C/c1ccc(OC)c(OC)c1	.	3%	-9%	-3%	-1	13*
O=C(N/N=C/c1ccccn1)c1ccncc1	.	-1%	3%	-6%	97*	52*
CCCCCCCCCCCCC/C=C/[C@@H](O)C(CO)NC(C)=O (some centres undefined)	.	.	.	-2%	.	.
